HCV inhibitor = inhibitors of hepatitis C virus infection; Huh7.5.1 HCVcc-Cre infection, luciferase reporter, 44 h; Potency, µM (doses to about 41.8 µM), without a hit: top-dose activity change, negative = inhibition, actives largely listed as inhibitors; 340,000 tested, 3.4% active; AID 651820; active means well fitted inhibition curve with a large enough effect; inconclusive means small, poorly fitted or top-dose-only effect, or another doubt; inactive means no such curve, though single readings can be large or run the other way; further: potency means the concentration at half of the fitted maximal effect
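Seed cells (1,000/well) for 4 h; treat with compound and infect with HCVcc-Cre, moi about 0.5. Incubate 44 h, then detect luciferase activity.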
FMDV antiviral = antivirals against foot and mouth disease virus; FMDV antiviral cell-based qHTS; Potency, µM (doses to about 57.9 µM), for the others: top-dose activity change, negative = inhibition, most hits filed as inhibitors; 410,000 tested, 1.2% active; calls by dose curve; tested in HEK293T cells; further: read-out not given here; potency means the concentration at half of the fitted maximal effect; nearly all actives have a fitted effect of over 45% in size
Marburg entry inh = inhibitors of Marburg virus binding or cell entry; Marburg virus pseudotyped entry inhibition, cell reporter; Potency, µM (series often up to 37.8 µM), for inactives: at the top dose activity change, negative = inhibition, most hits filed as inhibitors; 300,000 tested, 1.8% active; calls by dose curve; tested in HEK293 cells; further: potency means the concentration at half of the fitted maximal effect
Lassa entry inh = Lassa virus entry inhibition; Lassa virus pseudotype entry inhibition, cell reporter; Potency, µM (titrated, usually from 37.9 µM), for inactives: at the highest dose activity change, negative = inhibition, hits mostly inhibitors; 300,000 tested, 1.2% active; calls by dose curve; tested in HEK293 cells; further: potency means the concentration at half of the fitted maximal effect; nearly all actives have a fitted effect of over 50% in size
HCMV antiviral = human cytomegalovirus inhibition | HFF cells, HCMV-luciferase reporter, 72 h; stronger effect = lower value | activity change, negative = inhibition, % at 57.5 µM | 410,000 tested, 4.5% active | AID 1259415; in the data active means activity change below about -60%; inconclusive means no clear call, values can overlap the other calls; inactive means above about -39%
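After 16 h attachment at 37C, HFF cells received test compound and HCMV-luciferase (1 PFU/cell); reporter luminescence read 72 h later, data normalized against buffer-only and known inhibitor Salinomycin.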
The depositor's hits bear a star; ? = inconclusive; . = no result given; ! = not confirmed by another sample; [ ] = another dose, or the depositor's remark. Sampled rows, rich in hits. Any-hit rate of the full collection: about 7.9%. On the % scale 0 is the no-effect control and ±100 the full control effect.

SMILES | HCV inhibitor | FMDV antiviral | Marburg entry inh | Lassa entry inh | HCMV antiviral
COc1ccc(NC(=O)c2oc3ccccc3c2NC(=O)COc2ccc(F)cc2)c(OC)c1 | . | -5% | 0%[46.1 µM] | -6%[46.1 µM] | 0
COC(=O)c1sccc1S(=O)(=O)N1CCN(c2ccccc2)CC1 | . | -29% | . | ? | 12
OCCC1CN(CC(c2ccccc2)c2ccccc2)CCN1C1CCCC1 (stereo not given) | ? | -17% | 13µM* | ? | -32
O=C(CCCCn1c(=O)c2ccccc2n(Cc2ccccc2Cl)c1=O)NCCc1ccccc1 | . | -9% | 2%[46.1 µM] | 14%[46.1 µM] | 4
CC(=O)c1c(C)[nH]c(C(=O)CSc2nnc(-c3ccccc3)n2Cc2ccc3c(c2)OCO3)c1C | ? | -23% | ? | -21% | 2
Cc1cc(C)c(NC(=O)c2ccc3c(c2)NC(=O)C(C)S3)c(C)c1 (stereo not given) | ? | ? | . | . | -29
CCN(C(=O)c1cc(S(=O)(=O)N2CCCCC2)c[nH]1)c1ccc(OC)cc1 | -19% | -20% | . | 8%[46.1 µM] | -67*
Cc1ccc2c(c1)Cc1c(nc(-c3ccc(F)cc3)nc1SCC(=O)N1CCCCC1)O2 | . | 5% | -18%[46.1 µM] | -7%[46.1 µM] | -13
COc1cc(C2Oc3cc(C4Oc5cc(O)cc(O)c5C(=O)C4O)ccc3OC2CO)ccc1O (stereo not given) | ? | ? | 11% | 7% | -67*
CC(=O)N1c2ccccc2CC1C(=O)N1CCN(c2cccc(C)c2C)CC1 (stereo not given) | . | 0% | . | -19%[46.1 µM] | 7
CCN1CCN(Cc2ccc(NC(=O)c3ccc(C)c(NC(=O)c4nccn4C)c3)cc2C(F)(F)F)CC1 | -12% | 0% | . | . | -16
CN(CCCC(=O)Nc1ccccc1F)S(=O)(=O)c1ccc(F)cc1 | 31% | -1% | 8% | -8% | -61*
CCN(CC)S(=O)(=O)c1cccc(-c2nnc(SCCCC(=O)c3ccc(F)cc3)o2)c1 | ? | ? | 21µM*! | ? | -38
O=C(Nc1ccc(F)cc1)c1nc[nH]c1C(=O)Nc1ccc([N+](=O)[O-])cc1 | 6% | -21% | ? | 3%[46.1 µM] | -61*
COc1ccc(NC(=O)c2cc(-c3ccco3)nc3ccccc23)cc1S(=O)(=O)N1CCOCC1 | 8.9µM* | -29% | . | . | 15
Cc1cc(/C=C2\SC(=Nc3ccc(F)cc3)NC2=O)c(C)n1-c1ccc(S(N)(=O)=O)cc1 | 3.5µM* | 35µM* | ? | ? | -84*
CCC(C(=O)Nc1cc(-c2cn3cccnc3n2)ccc1C)c1ccccc1 (stereo not given) | . | -8% | . | ? | 18
COC[C@H]1O[C@@H](c2c(OC)cc(OC)cc2OC)[C@H](OC)[C@@H](OC)[C@H]1OC | . | . | -10%[14.2 µM] | . | .
Cc1ccc(S(=O)(=O)CCC(=O)NCCN2C(=O)S/C(=C\c3ccccc3)C2=O)cc1 | ? | ? | -23% | -3% | -26
CNS(=O)(=O)c1cccc(C(=O)OCC(=O)c2c(N)n(C)c(=O)n(C)c2=O)c1 | ? | 15% | 10%[46.1 µM] | -16% | -14
CC(C)CC(=O)Nc1ccc(C(=O)OCc2cc(=O)n3nc(C(C)C)sc3n2)cc1 | . | ? | . | 7%[46.1 µM] | 0
CCOC(=O)c1sc(N2C(=O)c3oc4cc(C)c(C)cc4c(=O)c3C2c2ccc(C)cc2)nc1C (stereo not given) | . | -6% | 20%[46.1 µM] | -1%[46.1 µM] | -111*
CCSc1nc(N)nc2c1ncn2C1OC(CO)C(O)C1O (stereo not given) | -2% | 0% | 21% | 15% | 3
CN(C)c1ccc(Nc2nc3ccccc3n3nnnc23)cc1 | . | ? | -25%[46.1 µM] | -3%[46.1 µM] | -62*
CCc1ccc(NC(=O)CSc2nc3c([nH]c4ccccc43)c(=O)n2-c2ccc(C)cc2)cc1 | . | 0% | . | ? | -96*
SMILES | HCV inhibitor | FMDV antiviral | Marburg entry inh | Lassa entry inh | HCMV antiviral
Cc1cccc(OCCn2c(-c3ccc(Cl)cc3)nc3ccccc3c2=O)c1C | . | -24% | 1%[46.1 µM] | -25%[46.1 µM] | 38
COc1ccc(NC(=O)c2cccc(S(=O)(=O)N3CCCCC3)c2)c(OC)c1 | -20% | -7% | -27%[46.1 µM] | 0%[46.1 µM] | -69*
Cc1cc(C)cc(-n2c(C)cc(C(=O)C(=O)Nc3nnc(C)s3)c2C)c1 | . | -12% | -31%[46.1 µM] | 18%[46.1 µM] | -17
Cc1nc(NC(=O)c2ccco2)sc1-c1csc(Nc2ccc(Cl)cc2Cl)n1 | ? | -23% | . | . | -77*
COc1cc(/C=N/NC(=O)CC2(C)OCCCO2)ccc1OCc1ccccc1 | ? | 7% | 33% | 8% | ?
CCOc1ccc(NC(=O)CSc2nc(-c3cccs3)cc(C(F)(F)F)n2)c([N+](=O)[O-])c1 | 16% | -3% | ? | -10% | -101*
CN(CCCNC(=O)c1cccn2c(=O)c3ccccc3nc12)Cc1ccccc1 | 11µM* | ? | ? | -6% | -19
C#CCn1c(=NC(=O)c2cccs2)sc2cccc(OCC)c21 | ? | -21% | . | . | -67*
O=C(Nc1cccc(C(F)(F)F)c1)Nc1ccc2snnc2c1 | . | -27% | ? | ? | -105*
CCN1/C(=C/c2ccc3cc(C)ccc3[n+]2C)Sc2ccc3sccc3c21 | ? | -19% | . | . | -96*
CN(C)c1ccc(-c2noc(C3CCN(S(=O)(=O)c4cccc(Cl)c4)CC3)n2)cc1 | ? | -16% | ? | ? | ?
Fc1cccc(Nc2c3c(nc4ccccc24)CCC3)c1 | -20% | -14% | -2%[46.1 µM] | ? | -25
COc1cccc(C2C(=O)N(C3CCCCC3)CC(=O)N2CCc2ccc(OC)c(OC)c2)c1 (stereo not given) | . | -10% | . | 8%[46.1 µM] | 105
COc1cc(OC)c(NC(=O)Cn2c(=O)c(C(F)(F)F)nc3ccccc32)cc1Cl | . | 6% | . | -10%[46.1 µM] | -4
O=C(COc1ccc2ccccc2c1Br)Nc1ccncc1 | ? | -19% | ? | ? | -60*
CN(C)CC(CCC(CN(C)C)C(O)(c1ccccc1)c1ccccc1)C(O)(c1ccccc1)c1ccccc1 (stereo not given) | 11µM* | -17% | ? | ? | -98*
C#CCn1c(=NC(=O)c2ccc(Cl)s2)sc2cccc(OC)c21 | -4% | 14% | . | . | 5
N#Cc1ccc(C(=O)Nc2ccn(-c3ccccc3)n2)cc1 | ? | -22% | ? | 1% | -75*
Cc1cccc(C)c1OCC(O)CN(Cc1ccccc1O)C1CCCCC1 (stereo not given) | ? | -7% | ? | -2%[46.1 µM] | -69*
CCCN(CC(=O)Nc1ccccc1OC)C(=O)Cn1[nH]c(=O)c2ccccc2c1=O | -24% | -15% | . | . | -4
C[C@H]1C[C@@H](C)O[C@@]2(C1)C(=O)N(CC1CC1)c1ccccc12 | . | . | -21%[14.2 µM] | . | .
CC(C)OC(=O)[C@@H](CC(=O)O)NCc1ccccc1 | . | . | 0% | . | .
COc1ccc(Cl)cc1C(=O)Nc1ccc2nc3n(c(=O)c2c1)CCCC3 | ? | 11% | ? | -4% | ?
CCC(=O)N1CCc2cc(S(=O)(=O)NC(Cc3ccccc3)C(=O)Nc3ccccc3C)ccc21 (stereo not given) | . | 16% | -21%[46.1 µM] | -1%[46.1 µM] | 2
CCC(Oc1ccc2c(=O)c(-c3ccccc3OC)coc2c1)C(=O)OCc1ccccc1 (stereo not given) | ? | 20µM* | ? | -5% | 60

Compound activity from PubChem BioAssay.
